The supplement of paper PMC11417369
Over roughly 25,000 sequences, “ln(normalized median fluorescence intensity)” has its median near 9.3; the highest 2% begin near 10. What follows is part of a selection rich in the highest values, with near analogues and random picks from the rest.

These sequences were tested on PF3D7_0420300 AP2 domain 1 (GST-tagged) (assay: gcPBM binding intensity (ln(normalized median fluorescence intensity)); higher = stronger DNA binding).
Outline: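 GST-tagged P. falciparum DNA-binding domains produced in E. coli were incubated for 1 h on an Agilent 4 × 180k array of primer-extended double-stranded 36-bp intergenic genomic probes with negative controls. Binding intensity is the highest Masliner-normalised natural-log median intensity across replicate spots of either probe orientation, with bound protein detected by Alexa488 anti-GST antibody at 488 nm.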

| Sequence | gcPBM binding intensity (ln) |
| --- | --- |
| AAAAAATACAAACACACACACACACCCATATATATA [CACACA_site3560] | 10.2 |
| AACTTGTATTTATACACACACACACTAGCTTTTTTT [CACACA_site5132] | 10.2 |
| ACGTTTTATAATTAATGTACAAATATTAAAATTGCA [XGTACX_site7869] | 9.07 |
| ATATATAAAATTATATGTACATATATCTATTTATAA [XGTACX_site3713] | 9.04 |
| AGACAGCGCACAAACACACAAACACCCACCCACATA [CACACA_site451] | 10.2 |
| TATATATATATGTGTATACACACCTGATAAAGGTAT [CACACA_site2653] | 9.42 |
| ATATTACGCACAAAAAAAAAAAAAAAAAAAAAAAAA [CACACA_negctrl_site941] | 8.77 |
| AGAAAAAAACAACATGCACACGCACCCACAAAAAAA [CACACA_site7908] | 9.71 |
| TATATACACAAACACACACACACATACACCCACATA [CACACA_site8504] | 10.3 |
| TATCCATATTTGTTCACACACACACCGATTTATATA [CACACA_site5888] | 10.1 |
| AAAAAAAAAAAAAACACACACACAATAGTATATAAA [CACACA_site957] | 9.94 |
| AAAAAAATAAAACACACACACAAAAAAATAAAAATA [CACACA_site465] | 10.2 |
| TAAATTAAAAAACACACACACAAAAAAAAAAAAAAA [CACACA_site2263] | 10 |
| AAAAATATAAACTGCACACACACAAAAAAAGAAAAA [CACACA_site648] | 10.1 |
| AATATATATATATGTACACACTCCAATACATATACA [CACACA_site2682] | 9.42 |
| AGAAAGATGCAAGAAACATGCAAAAAAAAAATTTCT [TGCATGCA_site725] | 9.15 |
| ATATAACTCAAGGGCACACATATACCTTTCCTTTTT [CACACA_site4390] | 9.5 |
| TGTATCCACATATGTACACACATATATCTGTATATG [CACACA_site5668] | 9.51 |
| ATCTATAAATTTCCACGTACATATATATATATATAT [XGTACX_site4502] | 9.32 |
| TAGTATAATATGAACACACACACACGCACAAAAAAA [CACACA_site7035] | 10.1 |
| TATATACGCATGCGCACACACAAGTGGGAAATTTGG [CACACA_site1785] | 9.52 |
| TACACAAACAGACACACACACACACGCGCACAAAAA [CACACA_site7192] | 10.2 |

| Sequence | gcPBM binding intensity (ln) |
| --- | --- |
| AGCACAAGCACAAGCACACATTTATATATAAATACA [CACACA_site4642] | 9.42 |
| ATTTATTCATTTGGGTGTACTATTTAAAAAAAACAA [XGTACX_site498] | 9.18 |
| CATACACCCATACATACACACATACATATATATATA [CACACA_site8591] | 9.7 |
| ATTAAAAAAGAATATACACACCAAAACTGTTTGTTA [CACACA_site4687] | 9.21 |
| AAAAAAAAAAAACACACACACACACTAATATATAAA [CACACA_site8302] | 10.2 |
| AACATTTTAAATTATACACACATTTTGAATATATAT [CACACA_site3470] | 9.54 |
| AACAAATACAGACACACACACACACTAATAAAAAAA [CACACA_site8067] | 10.3 |
| TGTTACATAAAATGCACACTTTCAAATATGCTAATA [CACACA_site2925] | 9.05 |
| ATAATCCTGAAACACACACACACACCCATAAATAAA [CACACA_site481] | 10.1 |
| ATTTTTGTAAATACATGTACATATATATGCATATCC [XGTACX_site6353] | 9.49 |
| TATGCAAGGAACCACACACACACACCGAAATGTATA [CACACA_site4573] | 10.1 |
| CACAAAAATAAACACACACACATATATATATATATA [CACACA_site4704] | 9.75 |
| AAAAAAAAAAAAAGTACACACATACATATAAATATA [CACACA_site8533] | 9.72 |
| TACATAAATACATACATACACACATATATATATATA [CACACA_site2105] | 9.56 |
| ATGTGTATAATTAAATGTACATATATATATATATAT [XGTACX_site829] | 9.52 |
| CCCATGTAATATTAAACACACACTCATATAACACAA [CACACA_site7906] | 9.71 |
| ACAGAAAAAAGACACACACACATAATATACATACAT [CACACA_site6991] | 10.2 |
| TATTGCCCTTGACACACACACATATAAATAAATATA [CACACA_site7220] | 9.84 |
| ATATTGTAAGTAAACACACACACATCTATAGGTATA [CACACA_site6462] | 9.96 |
| TATATTAAAAAAAAATGTACATATATATAATATATA [XGTACX_site1935] | 9.19 |
| TATATATATATATATGCATGTACATATATTTGTTAT [TGCATGCA_site379] | 9.57 |
| AAAAAAAACAGACACACACACAAATATATAAAAATA [CACACA_site1172] | 10 |

| Sequence | gcPBM binding intensity (ln) |
| --- | --- |
| CATACATACGGACACACACACATATATATATATATA [CACACA_site5598] | 9.97 |
| AGCAGTCGACAGGACAGTACACAGTAGCCAGGAAAT [XGTACX_site4929] | 9.32 |
| TTTTGTTAAAAAGATGTATATTTTATAAATATTTAT [CACACA_negctrl_site101] | 8.92 |
| ATATAATATATATATAAACACACAAAAAAAATTATA [CACACA_site8434] | 9.63 |
| TATAAATAAAGACACACACACACACCGTATAATTAC [CACACA_site7829] | 10.2 |
| TATACATATACATATACACACACACCCATAAATAAA [CACACA_site8372] | 9.99 |
| GTATATAGTATGTAGAGTACTAATTTCCATATGTTC [XGTACX_site7816] | 9.25 |
| TTATTTAGTATATTATGTACATACAATGCCTGGGAA [XGTACX_site4578] | 9.21 |
| TAAATAAATTTATACACACACACACCGATATATATA [CACACA_site4622] | 10.1 |
| AAAAAAAAAAGACACACACACAATAGTATATAAATC [CACACA_site6579] | 10.2 |
| AAAAAGAAAAAACTTACACACATATATACAGACATG [CACACA_site550] | 9.93 |
| AGCAAAAATTAAATAAATAAATATATATATATATAT [TGCATGCA_negctrl_site449] | 9.12 |
| AATACAATATAGTGAAAAATAATTAAATACAATAAG [XGTACX_negctrl_site161] | 9.6 |
| AAAGAAAGAAAGAATACACACACACCGATATATATA [CACACA_site9246] | 10.2 |
| TTTATGGATGTGTATGCATGCCTAAATAAATATATG [TGCATGCA_site916] | 9.1 |
| TACTTACAGATAATAACACACAAGAAAAAAATAAAA [CACACA_site4716] | 9.8 |
| TTATTAACCTAAATTAGTACATATAATATAAAAAAT [XGTACX_site8661] | 9.18 |
| AGGAGACTTAAAAAAAGTACAAAAAAAAAAAAAAGC [XGTACX_site1576] | 9.65 |
| ATTATATATAAGAAGAGTACTGAATATGTGCAATAT [XGTACX_site4471] | 9.55 |
| TTTTTATTTATTAATACACACACACCCACCCACAAA [CACACA_site7965] | 10.1 |
| TAAAATATGGAAATCACACATTTATTAAAATATATA [CACACA_site4623] | 9.13 |
